Here are results for eight compounds from PubChem BioAssay (Tox21).

The nature of test [1]: Nuclear factor erythroid 2-related factor 2/antioxidant responsive element (Nrf2/ARE) small molecule agonists: qHTS cell viability counter screen in human keratinocytes (AID 1919968; active means well fitted cell-killing curve with a large enough effect in the repeat runs; further: nearly all actives have a fitted effect of over 55% in size; further: potency means the concentration at half of the fitted maximal effect). The gist of the method: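 KeratinoSens cells (HaCaT keratinocytes stably carrying an ARE-luciferase reporter) were seeded at 1,500 cells/well and rested 5 h at 37 C/5% CO2. They were then exposed to compounds in DMSO for 23 h. Viability was read by CellTiter-Fluor fluorescence after 1 h.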
On the technique in general: In qHTS, concentration-response curves come from the screen itself.

A short description of test [2]: Nuclear factor erythroid 2-related factor 2/antioxidant responsive element (Nrf2/ARE) small molecule agonists: luciferase reporter gene qHTS assay in human keratinocytes (AID 1919969). Further: nearly all actives have a fitted effect of over 35% in size. For orientation: Reporter assays use an easily measured gene product as a stand-in for the process of interest.
Test [3] deals with Gonadotropin-releasing hormone receptor (Homo sapiens) (UniProt P30968). Briefly: Human gonadotropin-releasing hormone receptor (GnRHR) small molecule agonists, calcium flux assay in GnRHR-HEK293 cells (AID 1920063). Further: nearly all actives have a fitted effect of over 35% in size. The gist of the method: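 HEK293 cells stably expressing human GnRHR were plated 18 h at 37 °C, loaded with calcium dye 1 h at 37 °C, then given compound in agonist mode; fluorescence (Ex/Em 480/540) read kinetically for 3 min at 1 s intervals.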
On the technique in general: Calcium assays in cells follow changes in intracellular calcium, usually with a dye or a luminescent sensor.

The nature of test [4]: G protein-coupled receptor (GPCR) small molecule agonists, calcium flux assay: HEK293 wild type cell line counter screen (AID 1920065). The method in brief: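 Cells were plated and cultured 18 h at 37 C/5% CO2, then loaded with calcium dye for 1 h at 37 C. Compounds in DMSO were pin-transferred in agonist mode, and fluorescence (Ex/Em 480/540) was read kinetically for 3 min at 1 s intervals.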

Test [5] is described as follows: p53 small molecule agonists, cell-based qHTS assay with rat liver microsomes: qHTS cell viability counter screen (AID 1963580). Further: nearly all actives have a fitted effect of over 45% in size. The gist of the method:
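p53RE-bla HCT-116 cells were exposed 16 h at 37 C to compounds with rat liver microsomes (0.5 mg/mL) and NADPH (0.5 mg/mL). Viability was measured in the same wells as ATP content by CellTiter-Glo luminescence.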

Test [6] deals with 5-hydroxytryptamine receptor 2A (Homo sapiens) (UniProt P28223). Put plainly: 5-hydroxytryptamine receptor 2A (HTR2A) small molecule agonists, cell-based qHTS assay (AID 1963587). Further: nearly all actives have a fitted effect of over 30% in size. The method in brief: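 CHO cells stably expressing human HTR2A, plated 18 h, loaded with calcium dye 1 h at 37 C. Agonist mode: compounds added and intracellular calcium fluorescence recorded kinetically for 2 min at 1 sec intervals.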

Test [7] concerns the target Muscarinic acetylcholine receptor M1 (Homo sapiens) (UniProt P11229). Briefly: Cholinergic receptor muscarinic 1 (CHRM1) small molecule antagonists, cell-based qHTS assay (AID 1963588). Further: nearly all actives have a fitted effect of over 40% in size. The method in brief: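 CHRM1-CHO calcium-flux assay, antagonist mode. Cells were seeded 18 h, dye-loaded 1 h at 37 C and given compound for 5 min at RT, then acetylcholine was added at 50nM. FDSS fluorescence was read 3 min; 15 concentrations, three runs.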

For test [8] the target is unchanged. Put plainly: Cholinergic receptor muscarinic 1 (CHRM1) small molecule agonists, cell-based qHTS assay (AID 1963589). Further: nearly all actives have a fitted effect of over 35% in size. The method in brief: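 CHO cells stably expressing human CHRM1, seeded 18 h at 37 C/5% CO2, dye-loaded 1 h at 37 C, then given compound in agonist mode; intracellular calcium fluorescence read kinetically at 1 s intervals. Fifteen concentrations, three independent runs.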

Test [9] addresses Beta-2 adrenergic receptor (Homo sapiens) (UniProt P07550). Put plainly: Adrenergic beta2 receptor (ADRB2) small molecule antagonists, cell-based qHTS assay (AID 1963592). Further: nearly all actives have a fitted effect of over 50% in size. Further: potency means the concentration at half of the fitted maximal effect. The method in brief: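 Cells (CHO, stable ADRB2 overexpression) incubated 18-20hr at 37C; compounds added from DMSO; agonist mix (1nM isoproterenol, 100uM IBMX, 25uM Ro-20-1724) added; 0.5hr RT; d2-cAMP and anti-cAMP-cryptate added; 1hr RT; 665/615 nm read.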

Test [10] deals with D(2) dopamine receptor (Homo sapiens) (UniProt P14416). Put plainly: Dopamine D2 receptor (DRD2) small molecule agonists, cell-based qHTS assay (AID 1963594). Further: nearly all actives have a fitted effect of over 35% in size. The method in brief:
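HEK293 cells stably expressing human DRD2, pre-treated with PDE inhibitor Ro20-1724 (0.1 mM final) and compound 10 min at room temperature, then stimulated with NKH477 (200nM […]) for 30 min. cAMP read by HTRF (665/620 nm).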

The target is the same in test [11]. Put plainly: Dopamine D2 receptor (DRD2) small molecule antagonists, cell-based qHTS assay (AID 1963595; active means well fitted inhibition curve with a large enough effect in the signal ratio in the repeat runs, with a control signal flat; the % refers to the signal ratio). The gist of the method: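 Cells were plated and grown for 24 h at 37 °C. Ro20-1724 (0.1 mM final) went in first, then compound for 10 min. NKH477 (200 nM) with quinpirole (12 nM) followed for 30 min at RT, then HTRF detection reagents for 1 h.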
The nature of test [12]: p53 small molecule agonists, cell-based qHTS assay with human liver microsomes: qHTS cell viability counter screen (AID 1963579). Further: nearly all actives have a fitted effect of over 45% in size. The gist of the method: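 Seed p53RE-bla cells at 4,000 per well; incubate 5 h at 37 C; add compound, human liver microsomes and NADPH; incubate 16 h at 37 C; add CellTiter-Glo; after 30 min at room temperature, read luminescence.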
The nature of test [13]: p53 small molecule agonists, cell-based qHTS assay: qHTS cell viability counter screen (AID 1963581). Further: nearly all actives have a fitted effect of over 45% in size. The method in brief:
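p53RE-bla HCT-116 cells were exposed to compounds for 16 h at 37 C; after the beta-lactamase FRET read in the same wells, CellTiter-Glo was added and luminescence (intracellular ATP) read after 30 min at room temperature.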

The target in test [14] is 5-hydroxytryptamine receptor 2A (Homo sapiens) (UniProt P28223). Briefly: 5-hydroxytryptamine receptor 2A (HTR2A) small molecule antagonists, cell-based qHTS assay (AID 1963586). Further: nearly all actives have a fitted effect of over 45% in size. The method in brief:
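Antagonist-mode intracellular calcium assay: DOI (4 nM) added after 5 min compound pre-incubation at room temperature to dye-loaded HTR2A-CHO cells. Fluorescence followed for 3 min, sampled every second.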

The nature of test [15]: cAMP Responsive Elements (CRE) small molecule agonists, cell-based qHTS assay (AID 1963590). The method in brief: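 CRE-bla HEK 293T cells in DMEM with 10% dialyzed FBS, NEAA, pyruvate and 25 mM HEPES were plated 18 h at 37 C/5% CO2, then exposed to compounds in DMSO for 3 h before LiveBLAzer B/G FRET substrate addition.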
The nature of test [16]: cAMP Responsive Elements (CRE) small molecule antagonists, cell-based qHTS assay (AID 1963591; active means well fitted inhibition curve with a large enough effect in the signal ratio in the repeat runs, not every such curve was filed as active; the % refers to the signal ratio). The gist of the method:
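CRE-bla HEK293T cells were plated 18 h at 37 °C/5% CO2, pinned with compound in DMSO, then stimulated with NKH477 at 0.25 uM final for 3 h. LiveBLAzer B/G FRET substrate was added and plates incubated 2 h at room temperature.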

Test [17] has as its target Beta-2 adrenergic receptor (Homo sapiens) (UniProt P07550). Put plainly: Adrenergic beta2 receptor (ADRB2) small molecule agonists, cell-based qHTS assay (AID 1963593).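 Further: CHO cells stably overexpressing human ADRB2.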 The method in brief: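 CHO cells stably over-expressing ADRB2 were plated overnight at 37C, then dosed with compounds plus a stimulation mix containing 100uM IBMX and 25uM Ro-20-1724 for 0.5hr at room temperature. cAMP was measured by HTRF competition, 1hr.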

Test [18] in a line: p53 small molecule agonists, cell-based qHTS assay with rat liver microsomes (AID 1963578). The gist of the method: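 Fluorescence from a beta-lactamase reporter under a p53 response element was measured after cells had been incubated 16 h at 37 C with test compound and rat liver microsomes plus NADPH (0.5 mg/mL final each).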
Test [19] in a line: p53 small molecule agonists, cell-based qHTS assay (AID 1963582; active means well fitted activation curve with a large enough effect in the signal ratio in the repeat runs, not every such curve was filed as active; the % refers to the signal ratio). The gist of the method:
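p53RE-bla beta-lactamase reporter cells rested 5 h at 37 C/5% CO2, then received compounds in DMSO by pin transfer and were incubated 16 h at 37 C. LiveBLAzer B/G FRET substrate was loaded for 2 h at room temperature before fluorescence reading.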

Records with an inconclusive call do not appear. Activity calls are given as the source filed them. Unless noted, the call rests on the fitted dose curve.

Gonadotropin-releasing hormone receptor (Homo sapiens), sequence (P30968 whole entry, looked up): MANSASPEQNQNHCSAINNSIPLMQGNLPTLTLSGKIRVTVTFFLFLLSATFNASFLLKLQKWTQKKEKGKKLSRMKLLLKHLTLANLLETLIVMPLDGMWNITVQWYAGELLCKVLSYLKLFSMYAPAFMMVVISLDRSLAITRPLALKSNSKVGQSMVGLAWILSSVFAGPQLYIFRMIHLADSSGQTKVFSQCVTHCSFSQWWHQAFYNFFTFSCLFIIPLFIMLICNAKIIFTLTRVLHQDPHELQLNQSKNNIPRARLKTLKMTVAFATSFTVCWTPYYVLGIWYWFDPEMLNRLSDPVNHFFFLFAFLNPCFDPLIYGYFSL
D(2) dopamine receptor (Homo sapiens), sequence (P14416 whole entry, looked up): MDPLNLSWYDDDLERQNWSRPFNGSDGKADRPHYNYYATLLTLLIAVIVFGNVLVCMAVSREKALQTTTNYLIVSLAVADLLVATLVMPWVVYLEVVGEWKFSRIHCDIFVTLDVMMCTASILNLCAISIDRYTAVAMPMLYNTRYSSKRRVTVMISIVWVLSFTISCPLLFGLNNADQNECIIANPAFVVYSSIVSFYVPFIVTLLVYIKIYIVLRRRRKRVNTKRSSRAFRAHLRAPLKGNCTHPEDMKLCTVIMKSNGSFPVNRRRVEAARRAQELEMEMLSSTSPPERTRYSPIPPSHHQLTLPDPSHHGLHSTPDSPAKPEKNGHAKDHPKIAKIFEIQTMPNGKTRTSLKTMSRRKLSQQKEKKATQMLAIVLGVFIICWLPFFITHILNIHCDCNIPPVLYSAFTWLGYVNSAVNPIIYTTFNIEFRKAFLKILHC
5-hydroxytryptamine receptor 2A (Homo sapiens), sequence (P28223 whole entry, looked up): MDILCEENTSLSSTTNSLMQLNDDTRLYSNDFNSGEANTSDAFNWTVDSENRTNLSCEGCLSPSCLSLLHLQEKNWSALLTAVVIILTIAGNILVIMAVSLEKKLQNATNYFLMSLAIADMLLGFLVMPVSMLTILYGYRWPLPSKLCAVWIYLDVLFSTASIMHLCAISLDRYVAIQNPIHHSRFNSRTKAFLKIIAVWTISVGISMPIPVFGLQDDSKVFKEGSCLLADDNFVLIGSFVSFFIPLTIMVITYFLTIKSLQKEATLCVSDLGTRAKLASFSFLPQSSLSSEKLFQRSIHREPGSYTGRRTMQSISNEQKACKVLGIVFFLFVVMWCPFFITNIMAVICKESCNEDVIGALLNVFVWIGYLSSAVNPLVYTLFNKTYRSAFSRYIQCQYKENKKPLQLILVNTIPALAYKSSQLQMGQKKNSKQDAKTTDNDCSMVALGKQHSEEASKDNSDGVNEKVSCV
Muscarinic acetylcholine receptor M1 (Homo sapiens), sequence (P11229 whole entry, looked up): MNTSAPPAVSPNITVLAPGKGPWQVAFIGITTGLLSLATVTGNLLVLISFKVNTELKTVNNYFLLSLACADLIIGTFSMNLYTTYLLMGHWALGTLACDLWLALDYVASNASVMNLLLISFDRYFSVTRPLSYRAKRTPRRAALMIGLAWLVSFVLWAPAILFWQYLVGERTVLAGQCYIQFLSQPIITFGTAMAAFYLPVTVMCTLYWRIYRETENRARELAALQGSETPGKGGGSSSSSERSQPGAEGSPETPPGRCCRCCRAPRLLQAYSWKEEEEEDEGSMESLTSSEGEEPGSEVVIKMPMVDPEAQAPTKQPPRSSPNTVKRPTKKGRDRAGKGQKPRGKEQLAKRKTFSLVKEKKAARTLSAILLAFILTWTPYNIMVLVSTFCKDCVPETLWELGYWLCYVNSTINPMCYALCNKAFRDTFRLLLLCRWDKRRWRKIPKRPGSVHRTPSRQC
Beta-2 adrenergic receptor (Homo sapiens), sequence (P07550 whole entry, looked up): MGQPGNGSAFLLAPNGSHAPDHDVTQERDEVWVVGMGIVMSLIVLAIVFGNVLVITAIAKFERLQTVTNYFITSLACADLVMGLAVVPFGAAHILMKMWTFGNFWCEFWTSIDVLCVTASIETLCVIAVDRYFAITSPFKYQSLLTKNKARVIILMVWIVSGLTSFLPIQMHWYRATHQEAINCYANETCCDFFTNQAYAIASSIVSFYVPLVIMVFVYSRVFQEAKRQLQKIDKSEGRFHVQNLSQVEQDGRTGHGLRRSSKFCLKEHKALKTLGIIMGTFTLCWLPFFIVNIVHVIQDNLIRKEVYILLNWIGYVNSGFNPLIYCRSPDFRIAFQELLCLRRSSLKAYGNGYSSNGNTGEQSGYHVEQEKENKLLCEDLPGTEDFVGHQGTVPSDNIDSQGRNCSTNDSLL

Take `CC(C)OC(=O)c1cc(C(=O)OC(C)C)cc([N+](=O)[O-])c1`: the Potency result in test [1], in test [2], in test [3], in [4], in test [5] and in [6] was “inactive” each time. In addition, the Potency entry in test [7], in [8], in [10] and in test [11] was “inactive” each time. Moreover, the Potency in [9] is 62.6 µM (active).

On to `N#CCCNCCC#N`, for which the Potency result in test [1], in test [2], in test [3], in test [4], in [12] and in test [5] was “inactive” each time. The Potency entry in [13], in test [14], in test [6], in [7], in [8] and in test [15] was “inactive” throughout. For the same compound, the Potency result in test [16], in test [9], in test [17], in test [10] and in test [11] was “inactive” throughout.

`CC(C)(CO)[C@@H](O)C(=O)NCCCO`: the Potency entry in [1], in [2], in test [3], in test [4], in [12] and in test [5] was “inactive” throughout. Moreover, the Potency result in test [13], in test [15], in test [16], in test [9], in test [17] and in test [10] was “inactive” throughout. Further, in test [11], the Potency entry is “inactive”.

Turning to `FC1(F)C(F)(F)C(F)(F)C2(F)C(F)(F)C(F)(F)C(F)(F)C(F)(F)C2(F)C1(F)F` (stereo not drawn), the Potency result in [1], in test [2], in test [3], in [4], in test [18] and in test [12] was “inactive” throughout. The Potency result in [19], in test [14], in test [6], in [8], in [15] and in [16] was “inactive” throughout. Also, the Potency result in [17] and in test [11] was “inactive” in each case.

For the compound `CCCCN(CCCC)CCC(O)c1cc2c(Cl)cc(Cl)cc2c2cc(C(F)(F)F)ccc12` (stereo not drawn), the Potency in test [1] is 21.1 µM (active). In addition, the Potency entry in test [2], in [3], in [4], in test [12], in test [5] and in test [13] was “inactive” each time. Also, the Potency entry in [14], in test [6], in test [7], in test [8], in test [15] and in [9] was “inactive” each time. Besides, the Potency entry in test [17], in [10] and in test [11] was “inactive” each time.

On to `C1COCO1`, for which the Potency entry in [1], in test [2], in test [3], in test [4], in test [12] and in test [5] was “inactive” throughout. The Potency result in test [13], in test [14], in test [6], in test [7], in test [8] and in [15] was “inactive” each time. Moreover, the Potency entry in [16], in [9], in test [17], in [10] and in [11] was “inactive” each time.

Regarding `CC(C)(C)CC(C)(C)N`, the Potency result in test [1], in test [2], in [3], in [4], in test [12] and in test [5] was “inactive” each time. For the same compound, the Potency entry in test [13], in test [14], in test [6], in test [7], in test [8] and in test [16] was “inactive” throughout. Moreover, the Potency entry in test [9], in [10] and in test [11] was “inactive” each time.

Take `c1cc(CCCc2ccncc2)ccn1`: the Potency entry in test [1], in test [2], in test [3], in [4], in test [12] and in [5] was “inactive” each time. Moreover, the Potency entry in test [13], in [6], in test [7], in test [8], in test [15] and in test [16] was “inactive” throughout. Besides, the Potency entry in test [9], in test [17] and in test [11] was “inactive” in each case.
